High-throughput results deposited in PubChem by National Center for Advancing Translational Sciences (NCATS).
Sampled rows, rich in hits. Any-hit rate of the full collection: about 19%.
HT1080-NT tox – qHTS for induction of synthetic lethality in tumor cells producing 2HG: qHTS for the HT-1080-NT fibrosarcoma cell line; HT-1080-NT fibrosarcoma viability, CellTiter-Glo ATP luminescence, 48 h; Potency, µM (doses to about 46.1 µM), usual class: cytotoxic; hit rate 1.6% among 360,000;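 also: NT is the 2HG producing partner of a matched IDH1 knockdown line; nearly all actives have a fitted effect of over 55% in size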
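A 48-hour cytotoxicity screen used HT-1080-NT cells plated 2 hours before compound delivery. ATP-based CellTiter-Glo luminescence measured viability, normalized to DMSO and no-cell controls.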
DT40 TDP1 CPT – qHTS for Inhibitors of human tyrosyl-DNA phosphodiesterase 1 (TDP1): qHTS in cells in presence of CPT | hit rate 12% among 420,000 | chicken DT40 Tdp1-/-;hTDP1 cells + 20 nM CPT, ATP luminescence, 48 h | Potency, µM (titrated, usually from 46.2 µM), usual class: inhibitors | AID 686979, 2013; also: nearly all actives have a fitted effect of over 55% in size
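Chicken DT40 Tdp1-/- cells stably complemented with human TDP1 were seeded at 400 cells/well in medium containing 20 nM camptothecin, exposed to pin-transferred compounds, and grown at 37 °C for at least 48 hr. Viability was read as ATP luminescence.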
uPA generation – qHTS for Inhibitors of Cell Surface uPA Generation | cell surface uPA generation assay, qHTS | Potency, µM (highest dose often 38.3 µM), most hits filed as inhibitors | hit rate 0.31% among 330,000; active = well fitted inhibition curve with a large enough effect; inconclusive = small, poorly fitted or top-dose-only effect; inactive = no such curve, though single readings can be large or run the other way; tested in mouse RAW 264.7 cells; also: nearly all actives have a fitted effect of over 55% in size
IL-1B inflam inh – qHTS for Inhibitors of Inflammasome Signaling: IL-1-beta AlphaLISA Primary Screen. THP-1 LPS/ATP IL-1B secretion, AlphaLISA, 16 h; hits give low values. activity change, % at 57.5 µM. hit rate 4.7% among 360,000; in the data active = activity change below about -50%; inconclusive = mostly about -30% to -49%
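Secreted IL-1B measured by AlphaLISA bead assay after 16 h compound exposure of THP-1 cells; compounds (final up to 57.5 uM) added 1 h before LPS (250 ng/mL) and ATP (1.25 mM) stimulation; lower signal means less secretion.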
TDP1 cell noCPT – qHTS for Inhibitors of human tyrosyl-DNA phosphodiesterase 1 (TDP1): qHTS in cells in absence of CPT; DT40 Tdp1-/- hTDP1 cells, no CPT, ATP luminescence, 48 h; Potency, µM (top dose mostly 46.2 µM), usual class: inhibitors; hit rate 15% among 420,000; AID 686978, 2013; also: nearly all actives have a fitted effect of over 55% in size
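Camptothecin absent (DMSO only). Human TDP1-complemented DT40 knockout cells, 400 cells/well, 37 °C for minimum 48 hr; ATP measured via CellTiter-Glo, 30 min dark incubation, luminescence.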
HT1080 IDH1KD tx – qHTS for induction of synthetic lethality in tumor cells producing 2HG: qHTS for the HT-1080-IDH1KD cell line | HT-1080 IDH1 knockdown viability, ATP luminescence, 48 h | Potency, µM (top dose mostly 46.1 µM), actives largely listed as cytotoxic | hit rate 2% among 360,000
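Luminescent ATP read-out (CellTiter-Glo, 10 min at room temperature) after 48 h compound exposure at 37 °C gave viability of IDH1-knockdown HT-1080 cells. Activity was normalised to DMSO and cell-free wells, then fitted as concentration-response curves.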
Of the large screens only hits and unclear results are named; the others gave an inactive call. Unless noted, calls follow the shape of the dose curve; as a rule, active = well fitted curve in the direction sought with a large enough effect; inconclusive = small, poorly fitted or top-dose-only effect, or another doubt; inactive = no such curve, though single readings can be large; an effect the other way counts as inactive or inconclusive.

O=C(c1cn(-c2ccccc2)nc1-c1cccnc1)N1CCN(S(=O)(=O)c2ccc(Cl)cc2)CC1	DT40 TDP1 CPT inconclusive, TDP1 cell noCPT inconclusive
Cc1cnc(C(=O)OCC(=O)c2ccc[nH]2)cn1	none
c1ccc2nc(N3CCCC3)c(N3CCCCC3)nc2c1	TDP1 cell noCPT inconclusive
CCOC(=O)c1sc(NC(=O)C2CC2)cc1C	DT40 TDP1 CPT inconclusive, TDP1 cell noCPT inconclusive
Cc1ccc(S(=O)(=O)n2nc(-c3ccco3)nc2NCc2ccc(N(C)C)cc2)cc1	DT40 TDP1 CPT inconclusive, TDP1 cell noCPT 23µM (no result: HT1080-NT tox, uPA generation, IL-1B inflam inh, HT1080 IDH1KD tx)
CC(C)c1ccc(C2=CC(c3cccc(Cl)c3)n3ncnc3N2)cc1 (stereo not drawn)	DT40 TDP1 CPT inconclusive, TDP1 cell noCPT 23.1µM (no result: HT1080-NT tox, uPA generation, IL-1B inflam inh, HT1080 IDH1KD tx)
Cc1cccc(Nc2nc(N)c([N+](=O)[O-])c(NCc3ccccc3)n2)c1	HT1080-NT tox inconclusive, DT40 TDP1 CPT inconclusive, TDP1 cell noCPT inconclusive, HT1080 IDH1KD tx 16µM (no result: IL-1B inflam inh)
O=C(c1ccc2ccccc2n1)N(CCO)Cc1ccccc1	none
COc1cc2[nH]c3c(N4CCN(c5ccc(Cl)cc5)CC4)ncnc3c2cc1OC	HT1080-NT tox inconclusive, DT40 TDP1 CPT 18.4µM, TDP1 cell noCPT 18.4µM, HT1080 IDH1KD tx inconclusive
Cc1ccoc1C(=O)NCCNc1ccc(Cl)cc1[N+](=O)[O-]	IL-1B inflam inh -59
O=C(CSc1nn(-c2ccc(F)cc2)c(=S)s1)N1CCN(C(=O)c2ccco2)CC1	IL-1B inflam inh -79
Nc1nc(NC2CC2)c2ncn([C@@H]3C=C[C@@H](CO)C3)c2n1	DT40 TDP1 CPT 11.9µM, TDP1 cell noCPT 15µM (no result: HT1080-NT tox, uPA generation, IL-1B inflam inh, HT1080 IDH1KD tx)
COc1cc(OC)c(OC)cc1CN1CCc2nc(N3CCN(C)CC3)ncc2C1	none (no result: HT1080-NT tox, uPA generation, IL-1B inflam inh, HT1080 IDH1KD tx)
CC1=C(C(=O)OCc2ccccc2)C(c2cccc(F)c2)NC(=O)N1 (stereo not drawn)	none
O=C(COc1ccc(C(=O)c2ccccc2)cc1)Nc1cccnc1	HT1080-NT tox inconclusive, DT40 TDP1 CPT 5.2µM, TDP1 cell noCPT 2.9µM
O=C1OC(c2ccc(F)cc2)=N/C1=C\c1ccc(Br)o1	DT40 TDP1 CPT inconclusive, TDP1 cell noCPT 13µM
COc1ccc(N(C)S(=O)(=O)c2cccc(C(=O)OCC(=O)c3c(N)n(C)c(=O)n(C)c3=O)c2)cc1	DT40 TDP1 CPT 23µM, uPA generation inconclusive, TDP1 cell noCPT 13µM
COc1ccc(Br)c(Cn2c(C)c(C(=O)NCc3cccc([N+](=O)[O-])c3)sc2=O)c1	none (no result: uPA generation)
COc1ccc(C(=O)N=c2sc3c(C)ccc(OC)c3n2C)cc1	DT40 TDP1 CPT 3.3µM, uPA generation inconclusive, TDP1 cell noCPT 4.1µM
COc1ccc(Br)cc1CNC(=O)C1CCCCN1S(=O)(=O)c1ccc(F)cc1 (stereo not drawn)	none (no result: HT1080-NT tox, uPA generation, IL-1B inflam inh, HT1080 IDH1KD tx)
Cc1cc(-c2n[nH]c(=S)n2/N=C/C(Cl)=C/c2ccccc2)n[nH]1	HT1080-NT tox inconclusive, DT40 TDP1 CPT 14.6µM, IL-1B inflam inh -96.9, TDP1 cell noCPT 13µM, HT1080 IDH1KD tx inconclusive
COC(=O)C1=COC(O[C@H]2OC(CO)[C@H](O)C(O)C2O)[C@H]2C1C(=O)C[C@@H]2C (stereo partly drawn)	none (no result: HT1080-NT tox, uPA generation, IL-1B inflam inh, HT1080 IDH1KD tx)
CCCCOc1ccc(-c2nnc(-c3cc[n+](C)cc3)o2)cc1	TDP1 cell noCPT inconclusive
O=C(NCC1CCCO1)c1ccc2c(c1)N(Cc1ccccc1)C(=O)CS2 (stereo not drawn)	none
COC(=O)Cn1c(CN2CCc3ccccc3C2)nc2c1c(=O)n(C)c(=O)n2C	DT40 TDP1 CPT 13µM, TDP1 cell noCPT 21µM
Cc1ccc(C(O)c2ncc(-c3ccc(Cl)cc3)[nH]2)cc1 (stereo not drawn)	DT40 TDP1 CPT inconclusive, TDP1 cell noCPT inconclusive, HT1080 IDH1KD tx inconclusive (no result: uPA generation)
CN(C(=O)CN1C(=O)C2C3CC(C(Br)C3Br)C2C1=O)C1CCCCC1 (stereo not drawn)	none
